According to PubChem BioAssay (NCATS):
Records with an inconclusive call do not appear. Calls of active or inactive are those of the source. Calls follow the shape of the dose curve; as a rule, active = well fitted cell-killing curve with a large enough effect; inconclusive = small, poorly fitted or top-dose-only effect, or effect the other way; inactive = no such curve, though single readings can be large or run the other way.

Experiment: Quantitative High-Throughput drug screen in 47 multiple myeloma cell lines against the NCATS MIPE library collection: KHM11_PLB cell viability assay (AID 1918962); also: nearly all actives have a fitted effect of over 35% in size
Settings: KHM11 myeloma cell viability, CellTiter-Glo ATP luminescence, 48 h; series mostly up to 45.8 µM; viability, % of DMSO control: at the top concentration
Source text: PI: Beverly A. Mock Ph.D.
Laboratory of Cancer Biology and Genetics,
Center for Cancer Research, National Cancer Institute,
National Institute of Health, Bethesda, Maryland
Drug resistance and disease progression are common in multiple myeloma (MM) patients, underscoring the need for new therapeutic combinations. […] We hypothesized that effective combinations would reduce MYC expression and enhance p16 activity. […] These preclinical data identify potentially useful drug combinations for evaluation in drug-resistant MM and reveal potential mechanisms of combined drug sensitivity.
Described herein is the primary MIPE qHTS used to cherrypick compounds. Validated compounds were then further tested for potential synergistic activiy.
[1] Peat TJ, Gaikwad SM, Dubois W, Gyabaah-Kessie N, Zhang S, Gorjifard S, Phyo Z, Andres M, Hughitt VK, Simpson RM, Miller MA, Girvin AT, Taylor A, Williams D, D'Antonio N, Zhang Y, Rajagopalan A, Flietner E, Wilson K, Zhang X, Shinn P, Klumpp-Thomas C, McKnight C, Itkin Z, Chen L, Kazandijian D, Zhang J, Michalowski AM, Simmons JK, Keats J, Thomas CJ, Mock BA. Drug combinations identified by high-throughput screening promote cell cycle transition and upregulate Smad pathways in myeloma. Cancer Lett. 2023 Aug 1;568:216284. doi: 10.1016/j.canlet.2023.216284. Epub 2023 Jun 24. PMID: 37356470; PMCID: PMC10408729.
SEQUENCE No. (e.g., 1, 2, 3, etc.); […] (e.g., Cells, Incubation, Reagent, etc.); VALUE and DESCRIPTION.
1; Cells; 5 uL; white, solid bottom 1536-well Greiner assay plate.
2; Compounds; 23 nL; Kalypsis pin tool (Wako USA) equipped with a 1536-well pin head to transfer to the assay plates.
3; Incubation; 48 hours; 37C incubation.
4; Reagent;5uL; CellTiter Glo (Promega).
5; Detector; 425V; Luminescence; Viewlux PerkinElmer.
NOTES (numbers refer to Sequence numbers above)
1. The cell-based screening methods employed in this study were like those previously published. Briefly, the corresponding myeloma cell lines were screened in 1,536-well plates with 500 cells, 5-uL per well for inhibition of cell viability (assessed by measuring ATP levels with CellTiterGlo).
2. NCATS MIPE 4.0 library of approved and investigational drugs were added using the Kalypsis pin tool. Wells treated with DMSO only for 100% viability and media only wells for 0% viability were used as controls.
3. The assay plates were covered and incubated for 48 hours in a 37C, 5% CO2 incubator with controlled humidity.
4. After 48 hours, CellTilter-GloTM luminescent substrate mix (Promega) reagent was added to the assay plate and plates we incubated for 5 min at room temperature.
5. Signal was measured as median relative luminescence units on a ViewLux (PerkinElmer) multiplate reader.
[1] Heske CM, Davis MI, Baumgart JT, Wilson K, Gormally MV, Chen L, Zhang X, Ceribelli M, Duveau DY, Guha R, Ferrer M, Arnaldez FI, Ji J, Tran HL, Zhang Y, Mendoza A, Helman LJ, Thomas CJ. Matrix Screen Identifies Synergistic Combination of PARP Inhibitors and Nicotinamide Phosphoribosyltransferase (NAMPT) Inhibitors in Ewing Sarcoma. Clin Cancer Res. 2017 Dec 1;23(23):7301-7311. doi: 10.1158/1078-0432.CCR-17-1121. Epub 2017 Sep 12. PMID: 28899971; PMCID: PMC6636827.
Potency is read from the fitted curve at half-maximal effect.

SMILES	Potency	viability, % of DMSO control
C[C@@H]1[C@@H](C(=O)C[C@H]2O[C@@H]3O[C@]4(C)CC[C@@H]5[C@H](C)CC[C@@H]([C@H]2C)[C@@]35OO4)O[C@@H]2O[C@]3(C)CC[C@H]4[C@H](C)CC[C@@H]1[C@@]24OO3	332 nM (active)	
CNC(=O)N1N=C(c2ccc(N)cc2)c2cc3c(cc2CC1C)OCO3 (stereo not drawn)	2960 nM (active)	
COc1ccc(C(=O)c2c(C)n(CCN3CCOCC3)c3ccccc23)cc1		144% (inactive)
CC(O)(CS(=O)(=O)c1ccc(F)cc1)C(=O)Nc1ccc(C#N)c(C(F)(F)F)c1 (stereo not drawn)	1870 nM (active)	
COC1(CS(=O)c2ccccc2)CCN(CCc2c[nH]c3ccc(F)cc23)CC1 (stereo not drawn)		108% (inactive)
Fc1ccc(C(OCCN2CCN(CCCc3ccccc3)CC2)c2ccc(F)cc2)cc1	13200 nM (active)	
O=c1[nH]c2ccccc2n1CCCN1CCC(n2c(=O)[nH]c3cc(Cl)ccc32)CC1		148% (inactive)
Cc1cccc(C)c1NC(=O)CN1CCCC1=O		99.2% (inactive)
CN1CCN(C(=O)O[C@H]2c3nccnc3C(=O)N2c2ccc(Cl)cn2)CC1		104% (inactive)
CNC(=O)c1ccc(N2C(=S)N(c3ccc(C#N)c(C(F)(F)F)c3)C(=O)C23CCC3)cc1F	33200 nM (active)	
COC[C@H]1OC(=O)c2coc3c2[C@@]1(C)C1=C(C3=O)C2CCC(=O)[C@@]2(C)C[C@H]1OC(C)=O (stereo partly drawn)	3320 nM (active)	
CC(C)CC(N(C)C)C1(c2ccc(Cl)cc2)CCC1 (stereo not drawn)		106% (inactive)
C#CCN(C)[C@H](C)Cc1ccccc1		80.3% (inactive)
C[C@@H]1O[C@@H](O[C@H]2C[C@@H](O)[C@]3(CO)[C@H]4[C@H](O)C[C@]5(C)[C@@H](C6=CC(=O)OC6)CC[C@]5(O)[C@@H]4CC[C@]3(O)C2)[C@H](O)[C@H](O)[C@H]1O	37.2 nM (active)	
CNCC(O)c1ccc(O)cc1 (stereo not drawn)		91.3% (inactive)
Cc1sc2c(c1C)C(c1ccc(Cl)cc1)=N[C@@H](CC(=O)OC(C)(C)C)c1nnc(C)n1-2	8.3 nM (active)	
N[C@@H](Cc1ccc(N(CCCl)CCCl)cc1)C(=O)O	20900 nM (active)	
CN(C)[C@@H]1C(=O)C(C(N)=O)=C(O)[C@@]2(O)C(=O)C3=C(O)c4c(O)cccc4[C@@](C)(O)[C@H]3C[C@@H]12		106% (inactive)
